Assay results as given in PubChem BioAssay AID1508600 (Functional Genomics Laboratory (NCATS/FGL), 2020).
Hit rate of the full screen: of about 53,000 sequences, about 3,700 (7%) were called active. The full list was thinned out, with actives kept by preference. A number with no mark means an inactive call.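 Rule for the calls: active = gene knockdowns whose robust z-score for IL-1 alpha signal is at least 2 or at most -2, so actives lie on both sides; inactive = the rest.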

Assay: Components of the Cytosolic LPS Sensing Pathway: Gene Identification via Genome-wide siRNA Screen;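 note: robust z of the log signal after scaling to non-targeting control siRNA wells of the plate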
Conditions: RAW264.7 macrophages, IL-1a HTRF, actives lie on both sides, screened at 100 nM (by protocol), cells primed 5 h with Pam3CSK4 first
In short: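 Mouse macrophage line RAW264.7 is transfected with siRNA (100 nM final), grown 48h, primed with TLR ligand Pam3CSK4 5 h and given intracellular LipidA 24 h. IL-1a in supernatant is read by HTRF and viability by luminescence.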

Sequence | z-score
GGACUUUAAUCACAGACAATT against Fem1b | -1.73
CCUCAUCGACAUAAUGAUUTT against Samhd1 | -0.0182
GUUCACACACGAAUUUGACTT against H2-Oa | -2.32 (active)
GUUCGGUACAACUUUUCUGTT against Alx4 | 0.326
CCCAAAGAAUUAUGAGUGUTT against Gpr149 | -0.678
GGACCAGUUAAAGUGGCAGTT against Oas1e | -0.00736
GGGUUUUUUUAGAGAGAUUTT against Susd3 | -2.11 (active)
GCAGGUCCUGACCUAUGUGTT against Cyp27b1 | -0.556
GGGUAACAUGAAAGUGAUCTT against Mybbp1a | -0.972
GGAAUCCUCUGAAUAACCUTT against Vmn1r172 | -1.14
CCUAGUGUGUGCUUUUCGGTT against Akr7a5 | -0.502
GCUCGAUUCAGAAAUCUACTT against Sgce | -0.735
GGAUAAUUUAAACAUGGGATT against Cd276 | -1.08
GGUGCUCAGCAUGUUUGCUTT against Avpr1b | -1.06
GGAUCAUGUCAUCACAAAATT against Fzd3 | -0.319
GGAUACCAAGCAUCGGAAGTT against Tfap2e | -0.0352
CUCCGACCAUACUGGAAGATT against Arpp21 | -0.406
CCAUUCCCGCAUCCAUGUGTT against Zfp672 | -2.23 (active)
GGAAAUUCGUGCAUGAAGATT against Sgsm2 | -1.31
GGCAGUCAAUAGUGGCCUGTT against Bcor | 1.12
GGCGAUCCUUACUCCAAUGTT against Zfp90 | 0.143
CGGAAGAAUAAAAACCGGCTT against Meaf6 | 0.601

Sequence | z-score
GGCCAACCUGGAGAACUUGTT against Atp6v1c2 | 0.441
GGAUGACUUGAUUAUCUUUTT against Adrm1 | 0.603
GCAUGAGGAAAAAUCUUCATT against Neurod4 | -0.158
GGUUAGUCGACAGAAACAATT against Poteg | -1.11
GCACAUUUUAGCCUAAUGGTT against Tpm3 | -0.785
GCUUAUUUGUGGUACACGGTT against D030056L22Rik | 0.112
GGGAAAGGAAGUUGUUUUGTT against Epha2 | 0.878
GGAGAGAUCAUACACUUUGTT against BC048679 | 0.43
GCCGUUCAUUUCAACCGUGTT against Wdr5 | -0.0339
GGAUCUUAAGAAGUUCCAATT against Chchd6 | -0.104
CCUGGUGCUAUGGACUAAATT against Tectb | -1.15
GGAAAUCUUUGAGUUUGAATT against Clca1 | -0.0578
GCUACGUUCAGUUCCAUUGTT against Eddm3b | -0.321
GGAGAGAGGAUAAGUCACATT against Jsrp1 | -1.44
AACUAGCAAUAUGAUGGAGTT against Chic1 | -0.55
GCCAACCUUCAAGGAAUAUTT against Cyp2b10 | 1.4
GCAUAGUGACCAUGGAUAATT against Olfr807 | 0.95
GGACCUUUUGUGAACUUACTT against E2f3 | 4.53 (active)
GGUGCAACACUCUCUAUUUTT against Afap1l1 | 0.963
CGAAGUUACGAGCAUCCACTT against Crhr2 | 3.81 (active)
CGUGGAAAGAAAAUUAUCATT against Psmd11 | -2.21 (active)
GGUAUAUUGUGCCAGCACATT against Olfr705 | 0.00345

Sequence | z-score
GCGACAGAGGAAGCUUGUUTT against Mak16 | 0.634
GGACAAAACUAAACAGCAATT against Smarcal1 | -0.662
GGCCAUUAAAUUUAUCAACTT against Aldh3a1 | 1.61
CCUCUGUGAUUUCAUUCUUTT against Hhip | -0.991
GCCUUCUUAACUUCAUCACTT against Taar5 | 1.16
GGCCAUCCGCAUUUUUUCCTT against Mex3b | -0.34
CGACAACCACUUCAACUAUTT against Chn2 | 1.34
GGCAUGGAAUAUGAUGUUATT against Nlrp9b | -1.72
GCAGCUGCACUAAAGAACGTT against Dlg1 | 2.9 (active)
GCGUAAGGAAUUGUCUAACTT against Hoxd12 | 4.05 (active)
CGCCCAAAUUGACUAUUUGTT against Fam214b | 0.351
GGGCAUAGUGACCAGGUUATT against Fgf14 | 2.67 (active)
GGUUCAACACGAUGUUCGATT against Nr1i2 | 0.162
GCAAUACUUAUCCAUUGCGTT against Msx3 | -0.42
GGCAGAACUACUUUUAUAGTT against Cldn17 | 0.436
GGUGUUUAUCGACAGGUACTT against Myo15 | 0.126
CCGCAAAGUGAGCAAGGUGTT against Id1 | -0.63
GCAUCAAAUAGUGGUACCUTT against Lsm14a | -0.209
GUACACUCAGGCUGAGGGUTT against Acyp1 | 0.0397
GGGUAUAUAAGCAGCACCATT against Rdh9 | 0.736
GCCAGAACCUGACUUAUAUTT against Mia2 | -0.0793
GUCCUGAAAAUGCUAUUCUTT against Olfr68 | 0.281

Sequence | z-score
GGUUCACUCUGAAGACACCTT against Pkig | 0.0516
GCCUAUCAAUGUGUAUCUUTT against Tcf21 | -0.497
GGUGGUGAACUGUUUGACCTT against Pnck | -1.58
GGUCAAAGUUAUGCAAUGUTT against Rp9 | -2.02 (active)
GGGCAUCUUGUAUAUCUGGTT against Spata33 | 0.363
GGAGAUGAUGAUUUACAAATT against Spred1 | 0.723
GGAAAACAAGAGAAGGCGCTT against Pom121 | 0.361
GGGACCUUUCCUGACCUAUTT against Ppdpf | -0.362
GGCUCCUCUCCAAGAAUAUTT against Prr14l | 2.03 (active)
CCUGGUUAAAGGUUAUCCATT against Commd7 | -3.9e-05
GGCAGUUAUGAUAAAGAUUTT against Slc25a16 | -0.896
CCAUUCUACGAGAAUUGUATT against Dync1i2 | -0.326
GCUCAUUGCACUAAAAGACTT against Tnnt1 | -1.92
CCCUAUGGACUGAGUUUGUTT against Olfr183 | -0.036
GGCUGUGAUUGGCAAUCUATT against 6430548M08Rik | -3.04 (active)
GGUAACAAACUACAUUUGCTT against Pcdhb16 | 2.7 (active)
GGUGAAAGUACUGAGGAAGTT against Rlim | 2.45 (active)
GGAUCUUUACAUCUCUAACTT against Krtap31-1 | 1.58
CCUAAUGUUUAGAUCCAUATT against Gcm2 | 0.11
GGGCUUUCCCAGUUCCUAATT against Bmp6 | 2.04 (active)
GGAAAGAGAUUCUCUUCUATT against Nsun2 | -1.2
CCAAAGAAGGUGAGAUUUGTT against Clstn1 | -0.161

Sequence | z-score
GGUCUUCUUAGCUUUUUUUTT against Plppr1 | -0.713
GAGAACCAGGCUAUGUCUGTT against Defa-rs10 | 0.623
GACAUUUGUAUGCAGUCAUTT against Vmn1r193 | -2.65 (active)
GGCAAAAAUUUUUUCAUGCTT against Abcb4 | -0.47
GGGUGACAACCAAAGACUGTT against Mill1 | 0.174
GGUUCAGACCAUCUUGGAATT against Bag3 | -0.936
GGAGAGGAUGCAUGUAAAATT against Fbxl22 | -1.19
CCCAGCACUUUUUCGCUCUTT against Olfr458 | 0.959
GCUACUAUUGUGUUCUGAATT against Drd1 | 2.24 (active)
GGACAGCAUGAUCCUACAATT against Smr2 | -0.962
GGGAAUUUUGAAAAGGCUGTT against Nphp3 | 2.12 (active)
GCCAAGUGCUACAACAUCCTT against Ifitm5 | -0.64
GGAGAGAAUCAGAGAGAACTT against Akr1c18 | 0.276
GGCUGAUGGAAGAAUAUGATT against Actn2 | -2.2 (active)
GGCUCUGUGCAGACAUUUCTT against Pop5 | -1.51
CGGUGCGAUCUCUCAAAGUTT against Cryba4 | 2.97 (active)
GGAGAUGCUAGAAAUUGUGTT against Hpca | -0.909
GCCUUCUGAUUCAUUUUCUTT against Naa38 | 0.525
GGAAUUGAAACCUGAUGUUTT against Srfbp1 | 0.239
GCAUGGUUUAAUGGCUCGGTT against Atpsckmt | -1.93
